Sampled rows, rich in hits. Any-hit rate of the full collection: about 9.3%.
VACV mCherry inh – inhibitors of vaccinia virus infection (mCherry reporter signal) | Vaccinia virus mCherry reporter infection, fluorescence | AID 720579 | Potency, µM (titrated, usually from 36.5 µM), for inactives: top-dose activity change, negative = inhibition, most hits filed as inhibitors | 0.63% of 310,000 active; calls by dose curve; tested in A549 cells; further: potency means the concentration at half of the fitted maximal effect; nearly all actives have a fitted effect of over 35% in size
HCMV antiviral – blocks human cytomegalovirus replication | HFF cells, HCMV-luciferase reporter, 72 h; stronger effect = lower value | activity change, negative = inhibition, % at 57.5 µM | 4.5% of 410,000 active | AID 1259415; in the data active means activity change below about -60%; inconclusive means no clear call, values can overlap the other calls; inactive means above about -39%
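Steps: HFFs plated, 16 h 37C; compounds added; HCMV-luciferase added to MOI 1 PFU/cell; 72 h 37C; OneGlo reagent, 5 min room temperature; luminescence read, normalized to controls.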
Sm TGR inh – S. mansoni TGR enzyme inhibition | 3% of 360,000 active | purified TGR, DTNB reduction, TNB absorbance 405 nm | Potency, µM (doses to about 114 µM), inactives show at the top dose activity change, negative = inhibition, hits mostly inhibitors; further: potency means the concentration at half of the fitted maximal effect; nearly all actives have a fitted effect of over 60% in size
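First, TGR (20 nM dispensed) and NADPH were mixed with compound. Second, a 15 min room-temperature incubation followed. Third, further NADPH and then DTNB were added to start the reaction. Finally, TNB absorbance was monitored kinetically.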
FMDV inh – foot and mouth disease virus antiviral activity; FMDV antiviral cell-based qHTS; Potency, µM (top dose mostly 57.9 µM), for inactives: at the highest dose activity change, negative = inhibition, usual class: inhibitors; 1.2% of 410,000 active; calls by dose curve; tested in HEK293T cells; further: read-out not given here; potency means the concentration at half of the fitted maximal effect; nearly all actives have a fitted effect of over 45% in size
Vaccinia Venus – vaccinia inhibition (Venus reporter); Vaccinia virus Venus reporter expression, fluorescence; Potency, µM (highest dose often 36.5 µM), for the others: at the top dose activity change, negative = inhibition, actives largely listed as inhibitors; 0.46% of 330,000 active; AID 720580; calls by dose curve; tested in A549 cells; further: potency means the concentration at half of the fitted maximal effect; nearly all actives have a fitted effect of over 30% in size
HCV inh – HCV inhibition. Huh7.5.1 HCVcc-Cre infection, luciferase reporter, 44 h. Potency, µM (top dose mostly 41.8 µM), for the others: at the top dose activity change, negative = inhibition, usual class: inhibitors. 3.4% of 340,000 active. AID 651820; further: potency means the concentration at half of the fitted maximal effect
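Infectious HCVcc-Cre (~0.5 moi) was added to cells just after compound, with cells seeded 4 h earlier at 1,000 per well. Luciferase activity after 44 h culture reported infection; substrate was incubated 15 min at room temperature before reading.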
Active calls of the source: *; i = inactive; ? = inconclusive; . = no result shown; ! = repeats disagree. Unless noted, the call rests on the fitted dose curve; in most records, active means well fitted curve in the direction sought with a large enough effect; inconclusive means small, poorly fitted or top-dose-only effect, or another doubt; inactive means no such curve, though single readings can be large; an effect the other way counts as inactive or inconclusive. On the % scale 0 is the no-effect control and ±100 the full control effect.

SMILES	VACV mCherry inh	HCMV antiviral	Sm TGR inh	FMDV inh	Vaccinia Venus	HCV inh
Cc1cc(C)cc(C(=O)n2nc(C)c(S(=O)(=O)N3CCOCC3)c2C)c1	-22.6%	8.5	?	12.2%	-8.7%	.
COCCn1c(=S)[nH]c2sc3c(c2c1=O)CCC(C)C3 (stereo not drawn)	-10.6%	-0.9	1.9%	-17.3%	-18.7%	-2.6%
O=C(CCS(=O)(=O)c1ccc2c(c1)NC(=O)CS2)NCCc1ccccc1	.	4.8	31.6µM*	-2.5%	.	4.5%
CC(/C=N/n1c(-c2ccccc2)n[nH]c1=S)=C\c1ccco1	i	8.6	?	.	-5.3%	3.7%
COc1ccccc1C(=O)NCCC(=O)N1CCN(c2ccc(C(F)(F)F)cn2)CC1	-9.9%	-84.7*	-0.2%	?	-9.5%	?
COc1cc(OC)cc(C(=O)N[C@H](C(=O)Nc2nc3ccc(S(C)(=O)=O)cc3s2)C(C)C)c1	i	111.0	-8.3%	0.5%	6.4%	5.3%
C[C@H](CO)N1C[C@H](C)[C@@H](CN(C)C(=O)CC2CC2)Oc2cc(Br)ccc2S1(=O)=O	-4.1%	-23.9	.	-24.1%	-15.3%	.
O=C(NC(=S)N1CCN(Cc2ccc3c(c2)OCO3)CC1)c1cccc(Br)c1	?	?	-15.2%	-14.7%	-25.3%	-15.4%
Cc1nc(CC(=O)O)c(-c2ccccc2)s1	.	-0.6	0.1%	7.2%	.	8.6%
O=C1CCN(Cc2ccc(O)cc2)CCN1CCO	-11.1%	-67.5*!	?	-10.9%	-12.1%	22.7%
O=C(NCC(c1ccco1)N1CCOCC1)c1cccc([N+](=O)[O-])c1 (stereo not drawn)	-20.4%	-6.0	-6.8%	-7.4%	-14.8%	1.3%
CCOC(=O)C1=C(C)OC(N)=C(C#N)C1c1ccccc1 (stereo not drawn)	.	?	?	-5.4%	.	3.0%
O=C(NNC(=O)c1ccc[nH]1)c1cccc(C(F)(F)F)c1	.	4.9	-5.1%	-8.2%	.	-0.7%
Cc1ccc(Nc2cnn(C34CC5CC(CC(CC(=O)O)(C5)C3)C4)c(=O)c2Cl)cc1C	-7.6%	?	-0.7%	.	-4.6%	9.1%
COc1cc(-c2cccs2)cc(=O)c2c(C)oc(C)c12	-6.7%	?	39.8µM*	.	22.9%	11.2µM*
CC(C)c1nnc(NC(=O)c2c(O)c3cccc4c3n(c2=O)CCC4)s1	-22.8%	-96.2*	11.5%	-10.4%	-12.4%	?
CCCn1c2c(c(=N)c3c1CCC3)CCCC2	-19.7%	-96.8*	9.0%	?	-21.7%	12.3%
O=C(Cc1ccccn1)c1ccc(Cl)cc1	-1.4%	-68.3*	-11.9%	46.3%	-1.4%	-6.0%
CCN(CC)C1=CC(=O)OC12CCCCC2	.	24.8	1.58µM*	-16.9%	.	3.9%
CN(C)CCN(C)Cc1ccccc1Sc1cccc2ccccc12	12.6µM*	-75.4*	20.5%	?	?	11.2µM*
COc1ccccc1OCc1csc(NC(=O)c2ccco2)n1	.	?	-27.6%	-10.1%	-21.3%	-8.0%
COCCn1cnc2c1c(=O)n(Cc1ccc(C#N)cc1)c(=O)n2Cc1ccccc1	-6.3%	-60.6*	-6.3%	0.6%	2.3%	6.9%
CCc1cc(C(=O)NC2CCCc3c2cnn3-c2cccc(C)c2C)n(C)n1 (stereo not drawn)	-27.4%	-85.9*	-6.7%	28.2µM*	-13.2%	?
C(=C\c1nc2ccccc2[nH]1)/c1ccccc1	.	9.7	9.2%	15.8µM*	.	11.2µM*
Cc1cc(C)nc(SCC(=O)Nc2ccc(S(=O)(=O)NC(C)(C)C)cc2)n1	.	?	-6.8%	-16.4%	.	11.2µM*
Clc1ccc2nccnc2c1	-14.4%	.	.	.	5.8%	.
CCOc1ccccc1NC(=O)c1nc(S(=O)(=O)Cc2ccccc2F)ncc1Cl	21.3%	.	.	.	-8.2%	.
Cc1ccccc1CCNC(=O)c1ccc2c(c1)nc1n2CCCCC1	-18.1%	-78.2*	5.2%	?	-14.3%	.
COCCN(CC(=O)Nc1cccc(C)c1C)C(=O)C1(c2ccccc2)CC1	-13.8%	-11.2	.	3.3%	-7.5%	14.1%
CC(C)OC(=O)CC(=O)CSc1nc(-c2ccc(F)cc2)cc(-c2ccccc2)c1C#N	-9.2%	-62.0*	-11.0%	-5.2%	-8.2%	?
